For experiment [1], the target named is Peroxisome proliferator-activated receptor gamma (Homo sapiens) (UniProt P37231). Briefly: OT_PPARg_PPARgSRC1_1440: Odyssey Thera (OT) 24-hour Protein-Complementation Assay for Peroxisome Proliferator-activated Receptor Gamma/ SRC-1 Co-activator (AID 2283388; active = hit-call score of the fitted dose curve at least 0.9, where 1 is the maximum;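 also: nuclear to cytoplasmic ratio of reconstituted Venus YFP fluorescence in fixed imaged cells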). In a few lines:
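Protein-fragment complementation between PPARg and coactivator SRC-1 was measured by fluorescence imaging in transiently transfected HEK293T cells after 24 h treatment. Signal was quantified as N/C ratio in the 488 nm channel, with DMSO as negative control.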

A short description of experiment [2]: CEETOX_H295R_11DCORT: CeeTox H295R High-throughput Steroidogenesis Assay for 11-Deoxycortisol (11DCORT) (AID 2283432).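 As to AC50: 11-deoxycortisol secreted into the medium measured by LC-MS/MS.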 The following applies: actives raise or lower the signal. In a few lines: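 H295R cells; 10 uM forskolin prestim 48 h; compound in 0.1% DMSO 48 h; media extracted with MTBE; 11-deoxycortisol by LC-MS/MS, 7-point standard curve; gain/loss vs DMSO baseline; viability by MTT in same wells.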

The nature of experiment [3]: CEETOX_H295R_OHPREG: CeeTox H295R High-throughput Steroidogenesis Assay for OH-Pregnenolone (OHPREG) (AID 2283434). Conditions: actives raise or lower the signal. In a few lines: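 Hormone levels in spent medium were measured by tandem mass spectrometry following liquid-liquid extraction. Cells (H295R) had been forskolin-stimulated (10 uM, 48 h) before a 48 h chemical exposure at 0.1% DMSO, with activity fitted in both directions against DMSO.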

Experiment [4] can be described thus: CEETOX_H295R_OHPROG: CeeTox H295R High-throughput Steroidogenesis Assay for OH-Progesterone (OHPROG) (AID 2283435). Conditions: actives raise or lower the signal. Put shortly:
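H295R human adrenal cells were prestimulated 48 h with 10 uM forskolin, then exposed 48 h to test chemical (0.1% DMSO final). 17alpha-hydroxyprogesterone in medium was measured by HPLC-MS/MS after MTBE extraction; bidirectional fitting vs DMSO.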

Experiment [5] is described as follows: CEETOX_H295R_ANDR: CeeTox H295R High-throughput Steroidogenesis Assay for Androstenedione (ANDR) (AID 2283436). Conditions: actives raise or lower the signal. Put shortly:
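Read-out is androstenedione secreted into medium, measured by tandem mass spectrometry after liquid-liquid extraction. Cells were H295R, dosed for 48 h per modified OECD 456; activity fitted in both directions relative to DMSO.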

A short description of experiment [6]: CEETOX_H295R_CORTIC: CeeTox H295R High-throughput Steroidogenesis Assay for Corticosterone (CORTIC) (AID 2283437).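 Also: corticosterone secreted into medium quantified by mass spectrometry.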 Conditions: actives raise or lower the signal. Put shortly:
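Corticosterone secreted into medium is measured by reverse-phase HPLC with tandem MS following liquid-liquid extraction. Cells are forskolin-stimulated (10 uM, 48 h) before 48 h test exposure; activity fitted in both directions against DMSO.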

A short description of experiment [7]: CEETOX_H295R_CORTISOL: CeeTox H295R High-throughput Steroidogenesis Assay for Cortisol (AID 2283438).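 Also: cortisol secreted into medium quantified by LC-MS/MS.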 Conditions: actives raise or lower the signal. In a few lines: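 H295R human adrenal cells were prestimulated 48 h with 10 uM forskolin, then exposed 48 h to test chemical (0.1% DMSO final). Medium cortisol was quantified by HPLC-MS/MS after MTBE extraction; bidirectional fitting relative to DMSO baseline.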

Experiment [8] can be described thus: CEETOX_H295R_DOC: CeeTox H295R High-throughput Steroidogenesis Assay for DOC (AID 2283439). Conditions: actives raise or lower the signal. In a few lines:
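H295R adrenal cells prestimulated 48 h with 10 uM forskolin, then exposed 48 h to test chemical (0.1% DMSO final). Medium 11-deoxycorticosterone extracted with MTBE, quantified by HPLC-MS/MS; bidirectional fit versus DMSO baseline; MTT viability in same wells.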

Experiment [9] is described as follows: CEETOX_H295R_ESTRADIOL: CeeTox H295R High-throughput Steroidogenesis Assay for Estradiol (AID 2283440).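 Also: estradiol secreted into medium quantified by LC-MS/MS after dansyl derivatisation.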 Conditions: actives raise or lower the signal. In a few lines: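 Estradiol secreted into the medium was measured by tandem mass spectrometry after liquid-liquid extraction and dansylation. Human H295R cells had been forskolin-primed (10 uM, 48 h) before a 48 h chemical exposure with 0.1% DMSO.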

Experiment [10] can be described thus: CEETOX_H295R_ESTRONE: CeeTox H295R High-throughput Steroidogenesis Assay for Estrone (AID 2283441).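 Also: estrone secreted into medium measured by LC-MS/MS after dansyl derivatization.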 The following applies: actives raise or lower the signal. Put shortly:
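H295R cells; 48 h forskolin (10 uM) prestimulation; 48 h compound exposure, 0.1% DMSO final. Medium estrone: MTBE extraction, dansyl derivatization, HPLC-MS/MS. Bidirectional fit vs DMSO.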

Values joined by “and” are separate entries in the source; they are usually repeats but may differ in a detail not shown here. Equal values may be shown once. Where a structure was tested more than once in an assay, its records may differ in their call. Active and inactive are the calls of the source. The calls were made as follows, unless noted: active = hit-call score of the fitted dose curve at least 0.9, where 1 is the maximum; inactive = score below 0.9.

Sequence of Peroxisome proliferator-activated receptor gamma (Homo sapiens) (P37231 whole entry, looked up, the tested form may be a part): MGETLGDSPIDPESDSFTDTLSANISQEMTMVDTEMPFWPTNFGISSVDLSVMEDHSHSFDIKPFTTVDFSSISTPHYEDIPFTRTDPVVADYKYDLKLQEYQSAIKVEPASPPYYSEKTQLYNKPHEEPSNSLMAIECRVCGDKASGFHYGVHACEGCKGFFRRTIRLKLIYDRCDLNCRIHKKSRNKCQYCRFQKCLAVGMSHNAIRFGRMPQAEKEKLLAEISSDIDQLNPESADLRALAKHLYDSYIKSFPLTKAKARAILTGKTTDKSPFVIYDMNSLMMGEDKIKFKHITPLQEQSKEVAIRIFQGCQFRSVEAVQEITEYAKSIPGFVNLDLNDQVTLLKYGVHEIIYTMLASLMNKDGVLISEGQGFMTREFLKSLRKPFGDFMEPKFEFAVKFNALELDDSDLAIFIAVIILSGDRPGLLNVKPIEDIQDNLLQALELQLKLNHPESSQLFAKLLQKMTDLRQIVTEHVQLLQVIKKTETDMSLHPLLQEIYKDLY

Take `CCC(=O)O[C@H]1CC[C@H]2[C@@H]3CCC4=CC(=O)CC[C@]4(C)[C@H]3CC[C@]12C`: the result in experiment [1] and in experiment [6] was inactive. Further, the AC50 (in general, the concentration giving half of the maximal activity seen) was 75.1 µM (active) in experiment [2]; 34.1 µM (active) in experiment [3]; 3.14 µM (active) in experiment [4]; 22.8 µM (active) in experiment [5]; 30.7 µM (active) in [7]; 1.77 µM (active) in experiment [8]. Moreover, the AC50 was 0.643 µM (active) in experiment [9] and 1.31 µM (active) in experiment [10].

For `CCCN(CCC)N=O`, the outcome in experiment [1] was inactive.

As for `CCOCCOC(C)=O`, the result in experiment [1], in [2], in experiment [3], in experiment [4], in experiment [6] and in [7] was inactive. Further, the result in experiment [8] was inactive.

`Cc1cc2c3c(c1)C(c1ccccc1)=N[C@@H](NC(=O)c1ccncc1)C(=O)N3CC2`: the concentration at half-maximal activity (AC50) in [1] is 37.4 µM (active); in experiment [3], 25.4 µM (active); in experiment [4], 25.6 µM (active). In addition, the compound was called inactive in [1], in [9] and in experiment [10].

Consider `C[C@]12CCC(=O)C=C1CC[C@@H]1[C@@H]2CC[C@]2(C)C(=O)CC[C@@H]12`, for which the call in experiment [1], in experiment [9] and in [10] was inactive. For the same compound, the AC50 in experiment [3] was 8.12 µM (active); in experiment [4], 0.535 µM (active).

In the case of `N#Cc1ccc(N(CC(N)=O)CC(F)(F)F)cc1C(F)(F)F`, the compound was called inactive in experiment [1], in experiment [3], in experiment [4], in [9] and in [10].

For the compound `NS(=O)(=O)C(F)(F)C(F)(F)C(F)(F)C(F)(F)C(F)(F)C(F)(F)C(F)(F)C(F)(F)F`, the outcome in [1], in [2], in experiment [3], in experiment [4], in experiment [5] and in experiment [6] was inactive. In addition, the compound was classed as inactive in experiment [7], in [8], in [9] and in experiment [10].

As to `ClC1=C(Cl)[C@]2(Cl)[C@@H]3[C@H]4C[C@H]([C@@H]5O[C@H]45)[C@@H]3[C@@]1(Cl)C2(Cl)Cl`, the compound was classed as inactive in [1] and in experiment [6]. Besides, the AC50 was 7.42 µM (active) in experiment [2]; 1.48 µM (active) in [3]; 13 µM (active) in experiment [4]; 5.13 µM (active) in experiment [7]; 14.6 µM (active) in [8].

In the case of `C[C@]12CCC(=O)C=C1CC[C@@H]1[C@@H]2CC[C@@]2(C)[C@H]1CC[C@]2(C)O`, the call in experiment [1], in [6] and in experiment [8] was inactive. Besides, the AC50 in experiment [2] is 11 µM (active); in experiment [3], 5.59 µM (active); in [4] it was 0.807 µM (active); in experiment [7], 7.76 µM (active).

Turning to `C=CC(N)=O`, the outcome in experiment [2], in [6], in experiment [7] and in [8] was inactive.

For `Cc1cccc(C)c1N`, the compound was classed as inactive in experiment [1], in experiment [2], in [3], in experiment [4], in experiment [6] and in [7]. Further, the compound was called inactive in experiment [8], in experiment [9] and in experiment [10].

Take `Oc1ccc(Cl)cc1Cl`: the compound was classed as inactive in experiment [1], in [2], in experiment [3], in [6], in [7] and in experiment [8]. Moreover, the AC50 is 22.2 µM (active) in experiment [4], 17 µM (active) in [9] and 24.4 µM (active) in experiment [10].

Take `CC#Cc1cc(C)nc(Nc2ccccc2)n1`: the compound was classed as inactive in experiment [1], in experiment [2], in [3], in experiment [6], in experiment [7] and in experiment [8]. In addition, the outcome in experiment [9] and in experiment [10] was inactive. Also, the AC50 in experiment [4] is 34.8 µM (active).

Consider `CC(C)C(=O)OCC(C)(C)C(OC(=O)C(C)C)C(C)C` (stereo not drawn), for which the outcome in [1] was inactive.

Take `CCOC(=O)C(O)(c1ccc(Cl)cc1)c1ccc(Cl)cc1`: the compound was classed as inactive in experiment [1].

With `CCCCCCOC(=O)c1ccccc1C(=O)OCCCCCC`, the outcome in experiment [1] and in experiment [6] was inactive.

As to `Cc1cc(O)ccc1Cl`, the call in [1], in [2], in experiment [3], in [6], in [7] and in experiment [8] was inactive. The call in [9] and in [10] was inactive. For the same compound, in experiment [4], the AC50 was 21.5 µM (active).

In the case of `O=C(NC(=O)c1c(F)cccc1F)Nc1cc(Cl)c(OC(F)(F)C(F)F)c(Cl)c1`, the outcome in experiment [1], in experiment [2], in experiment [3], in experiment [4], in [5] and in experiment [6] was inactive. For the same compound, the call in [7], in experiment [8], in [9] and in experiment [10] was inactive.

In the case of `c1cc2ccc3cccc4ccc(c1)c2c34`, the compound was classed as inactive in experiment [1], in [6] and in experiment [7]. Besides, the AC50 in experiment [2] is 26.5 µM (active); in experiment [3], 15.8 µM (active); in experiment [4], 27.1 µM (active); in experiment [5], 35.9 µM (active); in experiment [8] it was 14.5 µM (active).

Turning to `Cc1cc(-c2ccc(N)c(C)c2)ccc1N`, the outcome in [1] and in experiment [3] was inactive. In experiment [4], the AC50 was 2.96 µM (active) and 10.2 µM (active).

As to `Clc1ccc(C(c2ccccc2Cl)C(Cl)(Cl)Cl)cc1` (stereo not drawn), the call in experiment [1], in experiment [2], in experiment [3], in [4], in [6] and in [7] was inactive. The result in [8], in experiment [9] and in [10] was inactive.

As for `CC1=C2C[C@H]3[C@@H](CC=C4C[C@@H](O)CC[C@@]43C)[C@@H]2CC[C@]12O[C@@H]1C[C@H](C)CN[C@H]1[C@H]2C`, the compound was classed as inactive in experiment [1], in experiment [2], in experiment [5], in experiment [6], in [7] and in [8].

For the compound `CCOP(=S)(OCC)SCSC(C)(C)C`, the result in [1] was inactive. The AC50 in [3] is 37 µM (active).

Turning to `Nc1ccc(-c2ccc(N)cc2)cc1`, the compound was classed as inactive in [1], in experiment [9] and in experiment [10]. Besides, the AC50 in experiment [2] was 79.6 µM (active); in [3], 14.3 µM (active); in experiment [4], 37.4 µM (active); in [6] it was 2.96 µM (active); in experiment [7] it was 65.8 µM (active); in experiment [8], 17.7 µM (active).

`CCC(C)(CC)c1cc(NC(=O)c2c(OC)cccc2OC)on1`: the compound was called inactive in [1], in experiment [3] and in experiment [4].

Consider `CCSC(=O)N(CC)C1CCCCC1`, for which the compound was called inactive in [1], in [2], in experiment [4], in experiment [6], in experiment [7] and in experiment [8].

For the compound `Cc1ccccc1CO[C@@H]1C[C@@]2(C(C)C)CC[C@]1(C)O2`, the outcome in [1] and in experiment [4] was inactive. For the same compound, the AC50 in [3] and in experiment [5] was 50 µM (active) each time.

Take `Cc1ccc(O)c(C)c1`: the compound was called inactive in [1], in experiment [2], in experiment [3], in [4], in experiment [6] and in [7]. Further, the result in experiment [8], in experiment [9] and in experiment [10] was inactive.

For `CCC(C)(c1ccc(O)cc1)c1ccc(O)cc1`, the compound was called inactive in [1].

Consider `c1ccc(-c2ccccc2)cc1`, for which the outcome in [1] was inactive.

For `Cc1ccccc1[N+](=O)[O-]`, the result in experiment [1] was inactive.

On to `CCNc1nc(NC(C)C)nc(SC)n1`, for which the result in [1], in experiment [3], in experiment [4] and in experiment [5] was inactive.
